A selection: hits, their analogues and other compounds. The true share with any hit is near 7.3%.
HCV inhibitor = inhibitors of hepatitis C virus infection | Huh7.5.1 HCVcc-Cre infection, luciferase reporter, 44 h | Potency, µM (titrated, usually from 41.8 µM), most hits filed as inhibitors | hit rate 3.4% among 340,000
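Seed cells (1,000/well) for 4 h; treat with compound and infect with HCVcc-Cre, moi about 0.5. Incubate 44 h, then detect luciferase activity.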
FMDV inh = foot and mouth disease virus antiviral activity | FMDV antiviral cell-based qHTS | Potency, µM (top dose mostly 57.9 µM), actives largely listed as inhibitors | hit rate 1.2% among 410,000; calls by dose curve; tested in HEK293T cells; also: read-out not given here; nearly all actives have a fitted effect of over 45% in size
HCMV antiviral = blocks human cytomegalovirus replication. HFF cells, HCMV-luciferase reporter, 72 h; hits give low values. activity change, negative = inhibition, % at 57.5 µM. hit rate 4.5% among 410,000. AID 1259415; in the data active = activity change below about -60%; inconclusive = no clear call, values can overlap the other calls; inactive = above about -39%
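Compounds were evaluated in HFFs infected with an HCMV luciferase reporter virus (MOI 1 PFU/cell). Luciferase in lysates collected 72 h post infection served as the replication measure.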
AmpC inh no detg = inhibitors of E. coli AmpC beta-lactamase without detergent; Potency, µM (top dose mostly 57.1 µM), usual class: inhibitors; P00811; AmpC nitrocefin hydrolysis, absorbance 480 nm, 0.0001% Triton; hit rate 0.52% among 330,000; AID 485341; also: nearly all actives have a fitted effect of over 20% in size
Target sequence (P00811 whole entry, looked up): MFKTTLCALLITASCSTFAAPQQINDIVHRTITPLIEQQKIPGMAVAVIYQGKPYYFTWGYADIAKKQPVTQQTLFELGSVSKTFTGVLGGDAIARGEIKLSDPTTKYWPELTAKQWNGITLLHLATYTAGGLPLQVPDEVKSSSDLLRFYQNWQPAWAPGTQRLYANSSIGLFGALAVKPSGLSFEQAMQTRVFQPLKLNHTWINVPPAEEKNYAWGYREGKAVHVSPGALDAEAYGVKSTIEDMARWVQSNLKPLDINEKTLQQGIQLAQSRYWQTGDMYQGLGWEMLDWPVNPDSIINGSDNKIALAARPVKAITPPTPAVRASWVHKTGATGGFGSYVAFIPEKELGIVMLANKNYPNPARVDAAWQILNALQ
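AmpC (5.3 nM in the dispensed reagent) in 20 mM phosphate pH 7.0 with 0.01% (detergent screen) or 0.0001% Triton X-100 was preincubated with compounds for 15 min at room temperature. Nitrocefin was then added from an 800 uM solution, and hydrolysis was followed at 480 nm.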
AmpC detergent = blocks E. coli AmpC beta-lactamase in detergent assay; AmpC hydrolysis of nitrocefin, absorbance 480 nm, 0.01% Triton; hit rate 0.041% among 370,000; P00811; AID 485294; Potency, µM (doses to about 114 µM), hits mostly inhibitors; also: nearly all actives have a fitted effect of over 25% in size
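20 mM phosphate pH 7.0 + 0.01% (detergent screen) or 0.0001% Triton X-100; 5.3 nM AmpC reagent; cpd preinc 15 min RT; nitrocefin (800 uM stock) to start; A480 q20 s × 4 min; Activity was normalised to no-enzyme and no-compound control wells.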
A number is an active result; - = inactive; ? = inconclusive; . = no result given; ! = not active in a repeat; [ ] = another dose, or the depositor's remark. Unless noted, calls follow the shape of the dose curve; as a rule, active = well fitted curve in the direction sought with a large enough effect; inconclusive = small, poorly fitted or top-dose-only effect, or another doubt; inactive = no such curve, though single readings can be large; an effect the other way counts as inactive or inconclusive.

SMILES	HCV inhibitor	FMDV inh	HCMV antiviral	AmpC inh no detg	AmpC detergent
CCc1nc2c(OCCOc3ccc(F)cc3)cccn2c1N(C)C(=O)c1cccs1	.	?	-	.	.
CCOc1ccc(NC(=O)CCSc2nc3c(c(CC)c2C#N)C(=O)CC(C)(C)C3)cc1	?	-	-	-	-
Cc1ccc(Cn2ccnc2SCC(=O)Nc2ccc3c(c2)OCCO3)cc1	.	-	?	.	-
O=C(Cc1ccc(Cl)cc1Cl)Nc1ccncc1	8.9µM	?	-66	-	-
O=C(C1CC1)N1CCN(c2ccnc3cc(Cl)ccc23)CC1	-	-	?	-	?
C[C@H](CO)N1C[C@H](C)[C@@H](CN(C)C(=O)C2CC2)OCc2cn(nn2)CCCC1=O	.	.	-	.	.
CCOc1ccc(S(=O)(=O)N2CCC(N3CCN(Cc4ccc(C)cc4)C(=O)C3=O)CC2)cc1	.	-	-	.	-
CC1CN(C(=O)c2ccccc2)CCC1=NO (stereo not drawn)	.	.	-	.	.
CN(Cc1cccc2ncccc12)C(=O)c1cnn(-c2ncc3c(n2)-c2ccccc2CC3)c1C1CC1	.	28µM	.	.	.
O=C(Nc1cccc(NC(=O)c2cccnc2)c1)c1cccnc1	-	.	-	-	-
C[N+]1(C)[C@@H]2CC[C@H]1CC(OC(=O)C(c1ccccc1)c1ccccc1)C2 (stereo partly drawn)	-	-	-	-	-
Cc1cccc(N(C)S(=O)(=O)c2ccc(-c3cc(C)no3)s2)c1	-	-	-74!	-	-
COc1cc(/C=C(\C#N)c2nc3ccccc3[nH]2)ccc1Oc1ccc([N+](=O)[O-])cn1	0.891µM	-	-	-	-
S=C1NCN(Cc2cccnc2)CN1Cc1ccccc1	-	-	-	-	-
Cc1ccccc1NC(=O)C(Cl)=C(Cl)Cl	?	?	-77.9	-	-
COC(=O)C(COC(=O)c1c(F)cccc1F)NC(=O)c1c(F)cccc1F (stereo not drawn)	-	-	-	-	-
COC(=O)c1c(C)oc2ccc(N(C(=O)c3ccncc3)S(=O)(=O)c3ccc(C)cc3C)cc12	1.6µM	?	-92	-	-
CCOC(=O)C1=C(C)NC2=C(C(=O)CCC2)C1c1cn(Cc2ccc(Cl)cc2Cl)nc1-c1ccccc1 (stereo not drawn)	?	-	-90	-	?
O=C(NN=C1CCCC1)c1[nH]c2ccc(Br)cc2c1-c1ccccc1	-	-	-91	-	-
COc1ccc2cc3cc(C(=O)NCCN4CCN(c5ccccc5F)CC4)oc3nc2c1	?	18µM	-	-	-
C=C1CCC2[C@](C)(CO)[C@H](O)CC[C@@]2(C)[C@@H]1C/C=C1\C(=O)OC[C@H]1O (stereo partly drawn)	?	?	-107.0	-	-
CC(=NNc1ccc2ccccc2n1)c1ccccc1O	?	?	-61	.	.
Nc1[nH]c(C(=O)c2ccccc2)c(-c2ccc(F)cc2)c1C(=O)NCCc1c[nH]c2ccccc12	.	-	-	.	.
Cc1ccc(C(=O)C2CCN(CC(=O)Nc3ccccc3C)CC2)cc1	?	-	-63.0	-	-
CCc1cccc2[nH]c3cc([N+](=O)[O-])ccc3c12	?	-	-61.2	-	-
SMILES	HCV inhibitor	FMDV inh	HCMV antiviral	AmpC inh no detg	AmpC detergent
COc1cc(NC(=O)NCC2CCN(Cc3ccccc3F)CC2)cc(OC)c1	-	-	-	-	-
COCCNC(=O)C(c1ccc(F)cc1)N(Cc1ccccc1)C(=O)CCC(=O)Nc1nccs1 (stereo not drawn)	-	-	-	-	-
COc1ccc(Cc2noc(CN3CCN(C4CCc5ccccc5C4)CC3)n2)cc1OC (stereo not drawn)	?	20µM	-	-	-
Nc1ncnc(Nc2ccccn2)c1[N+](=O)[O-]	?	-	-	-[2.29 µM]	-
O=C(COc1ccc(F)cc1)Nc1ccc2nc(SCC(=O)N3CCOCC3)sc2c1	.	?	-	.	-
CCCOc1ccc(C(=O)NNC(=S)NC(=O)c2cccs2)cc1	?	-	?	-	-
c1ccc2[nH]c3cc4ncnc4cc3nc2c1	-	-	-87	-	-
O=C(NCC1CCC2(CCN(Cc3cccc4cccnc34)CC2)O1)c1ccco1 (stereo not drawn)	.	-	.	.	.
CC1(C)CC2CC(C)(CN2C(=S)Nc2ccccc2)C1 (stereo not drawn)	-	-	-61	-	-
O=C(Cn1nc(C(=O)O)c2ccccc2c1=O)Nc1cc(Cl)cc(Cl)c1	-	-	-	11µM	-

Assay outcomes (PubChem)
